TRHR agonist: agonists of human TRH receptor | activation, % at 2 µM | AID 493084 | actives 0.18% (n = 360,000) | TRHR cells, calcium flux fluo-8, FDSS agonist mode | P34981; note: 0% is about no effect
Target sequence (P34981 whole entry, looked up): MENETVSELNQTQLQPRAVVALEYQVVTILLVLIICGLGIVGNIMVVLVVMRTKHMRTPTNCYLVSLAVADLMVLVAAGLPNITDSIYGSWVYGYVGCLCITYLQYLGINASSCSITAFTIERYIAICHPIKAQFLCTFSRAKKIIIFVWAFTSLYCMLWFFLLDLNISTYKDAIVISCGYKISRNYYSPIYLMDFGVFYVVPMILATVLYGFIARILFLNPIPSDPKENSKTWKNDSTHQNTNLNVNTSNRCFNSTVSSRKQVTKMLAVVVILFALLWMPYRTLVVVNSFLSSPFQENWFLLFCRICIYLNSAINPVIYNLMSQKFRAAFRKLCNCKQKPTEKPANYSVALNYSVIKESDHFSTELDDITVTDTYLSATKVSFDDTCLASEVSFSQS
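TRHR-expressing cells, plated overnight in medium with 10% serum, were loaded with fluo-8 calcium dye at room temperature. After a 10 s baseline, library compound was pin-added and calcium release was recorded kinetically (ex 480/em 530) as agonist response.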
D1 PAM: human D1 dopamine receptor positive modulation | HEK293 TREx D1 cells, calcium flux, dopamine EC20 potentiation | potentiation, % at 10 µM | actives 0.036% (n = 360,000) | AID 504651; in the data active = potentiation above about 30%; note: 0% is about no effect
TRHR enhancer: TRH receptor (human) allosteric enhancement. TRHR cells, fluo-8 calcium fluorescence, EC20 TRH enhancement. enhancement, % at 2 µM. actives 0.66% (n = 360,000); in the data active = enhancement above about 30%; note: 0% is about no effect
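TRHR-expressing cells loaded with fluo-8 calcium dye were read kinetically (ex 480/em 530) during compound addition, then stimulated with an EC20 of TRH (10 nM final). Enhancement of the Gq-mediated intracellular calcium response was scored.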
D1 agonist: activates the human D1 dopamine receptor; P21728; HEK293 T-REx D1 cells, calcium flux, agonist mode; activation, % at 2 µM; actives 1% (n = 360,000); AID 504660; note: 0% is about no effect
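Agonism was scored from calcium flux recorded over 180 s (1 read/s) after pintool compound addition, following a 10-cycle baseline. Cells were inducible force-coupled HEK293 TREx D1, plated overnight at 30 C and loaded with no-wash calcium dye.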
D1 antagonist: blocks dopamine activation of the human D1 receptor | P21728 | HEK293 TREx D1 cells, calcium flux, dopamine EC80; stronger effect = lower value | activity change, negative = inhibition, % at 10 µM | actives 3.2% (n = 360,000); in the data active = activity change below about -30%; note: % is set by controls: 0 for no effect and ±100 for the full control effect
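Calcium flux readout: force-coupled, inducible Hek293 Trex D1 line, cells induced overnight at 30 C with tetracycline, dye-loaded 30–90 min at RT. Antagonism scored against EC80 dopamine challenge given 180 s after compound.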
Numbers without * were called inactive. In the library only some 4.7% were active in any assay of this set; here they are far more common. Cut-off read from the data, not from the text of the source, unless noted: active = activation above about 30%; inactive = the rest.

SMILES | TRHR agonist | D1 PAM | TRHR enhancer | D1 agonist | D1 antagonist
CC(C)CC1(C(=O)NCc2cc(F)cc(C(F)(F)F)c2)C=CCN1C(=O)c1ccccc1 (configuration not stated) | -0.9 | -0.3 | -18.8 | -1.5 | -30.2*
CCCCN1C(=O)/C(=C/C=C2\Oc3ccccc3N2CC)SC1=S | 97.7* | -5.7 | 3.8 | 393.3* | -29.8
COC(=O)c1ccc(NC(=O)C[n+]2ccccc2)cc1 | 0.6 | -2.4 | -0.8 | 5.4 | 1.8
CCC(C(=O)N1CCN(c2ccccc2F)CC1)n1nc(C)c2sc3ccccc3c2c1=O (configuration not stated) | 0.0 | 1.9 | 6.3 | 3.2 | 1.0
O=C(NC1CCCc2c1cnn2-c1ccc(F)cc1F)c1ccccn1 (configuration not stated) | -0.1 | -3.2 | 1.1 | 3.1 | 3.3
Cc1ccc(N(Cc2cccs2)C(=O)c2ccccc2)cc1 | 0.0 | -1.1 | 2.0 | 1.4 | -34.4*
O=C(O)C1CC(c2ccccc2)=NO1 (configuration not stated) | -0.9 | -3.2 | 32.7* | 1.7 | 4.8
CCOc1ccc(/C=C/C(=O)Nc2sc3c(c2C(=O)OC)CCC3)cc1 | -0.2 | -1.1 | -3.9 | -1.0 | -0.6
COc1ccc(OC)c(C=Nc2ccccc2-c2nc3ccccc3[nH]2)c1 | -1.1 | 2.9 | -4.9 | -0.5 | -0.8
Cc1cc(C)c(C(=O)N2CCCC(Nc3ccc(F)cc3)C2)o1 (configuration not stated) | 0.1 | -0.8 | -8.1 | 0.5 | -16.9
COc1ccccc1C(CNC(=O)c1ccc(C)c(S(=O)(=O)N2CCCCC2)c1)N1CCCC1 (configuration not stated) | -0.4 | -9.8 | 4.6 | 1.5 | -44.9*
COc1cccc(NC(=O)CCc2nnc3n(Cc4ccccc4Cl)c(=O)c4ccccc4n23)c1 | 0.6 | -4.7 | 3.3 | 3.9 | 7.9
Cc1nn(CC(=O)NC2CC2)c(=O)c2cc3cc(F)ccc3n12 | 0.3 | -5.5 | 34.2* | 1.5 | -2.4
COc1ccccc1N1CCN(CCCNC(=O)Nc2ccccc2C)CC1 | -0.2 | -8.1 | -11.8 | 1.9 | -41.6*
O=C(Nc1ccc(-c2nc3ccccc3s2)cc1)c1cc(-n2cnnc2)ccc1Cl | 2.8 | -12.7 | 0.1 | 7.4 | -41.7*
COc1cccc(C2CC(=O)Nc3c2c(=O)[nH]c2ncnn32)c1OC (configuration not stated) | 0.9 | -0.4 | 3.5 | -1.5 | -3.0
CCCCNC(=O)C(CC)Sc1nc2ccccc2c(=O)n1Cc1ccco1 (configuration not stated) | -0.8 | 5.3 | -4.4 | 5.8 | 16.2
Cc1ccc(OC(=O)c2cc(-c3ccc4c(c3)OCCO4)on2)c(C)c1 | 0.9 | -1.9 | 3.5 | 8.4 | 11.7
CC(=O)OC1COC(N2CCc3ccccc32)C(OC(C)=O)C1OC(C)=O (configuration not stated) | -0.3 | 1.2 | 36.4* | 1.4 | 7.7
COc1ccc(-c2c3c(=O)n(C)c(=O)n(C)c3c3n2-c2ccccc2NC3c2ccccc2OC)cc1 (configuration not stated) | -0.9 | -0.1 | 2.4 | -0.6 | 10.8
C=CCc1ccccc1OCC(O)CN1CCN(c2ccccc2OC)CC1 (configuration not stated) | 0.5 | -8.3 | 5.4 | 15.6 | -43.2*
C[C@H]1c2cccc(O)c2C(O)=C2C(=O)[C@]3(O)C(O)=C(C(N)=O)C(=O)[C@@H](N(C)C)[C@@H]3[C@@H](O)[C@@H]21 | 0.1 | -8.1 | -24.7 | -0.1 | -83.5*
Cc1ccc(S(=O)(=O)c2nc(-c3ccc(Cl)cc3)oc2N2CCCCCC2)cc1 | 1.0 | -2.6 | 17.0 | -0.5 | 5.2
COc1ccc(C(=O)Nc2ccc3nc(SCC(=O)N(C)c4ccccc4)sc3c2)cc1 | -1.0 | 4.1 | -1.6 | 32.0* | -2.9
CC(=O)Nc1ccc(S(=O)(=O)Oc2ccc(C(=S)N3CCCCC3)cc2)cc1 | 0.3 | -9.3 | -14.0 | 25.9 | -32.6*
O=C(Nc1ccc2nc(SCC(=O)N3CCOCC3)sc2c1)c1ccc(Cl)cc1 | -0.4 | -1.5 | -1.6 | 4.1 | -37.6*
Cc1c(N=C/C=C2\N(C)c3ccccc3C2(C)C)c(=O)n(-c2ccccc2)n1C | 0.7 | -1.5 | -2.0 | 5.6 | 5.1
CCC(=O)Nc1ccc(S(=O)(=O)Nc2ccccn2)cc1 | 1.5 | 6.1 | 0.4 | 4.6 | -0.8
O=C(Nc1nc2c(F)cc(F)cc2s1)C1CCN(C(=O)c2ccc(F)cc2)CC1 | 0.2 | -5.4 | -5.5 | 5.6 | 0.1
